ELG1 genotoxic = induces genotoxicity in HEK293T cells with luciferase-tagged ELG1; HEK293T ELG1-luciferase reporter, luminescence, 16 h; Potency, µM (highest dose often 46 µM), inactives show at the highest dose activity change, positive = activation, most hits filed as activators; hit rate 1.3% among 330,000; also: % of control where 0% means no effect; nearly all actives have a fitted effect of over 60% in size
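Genotoxicity was scored as increased ELG1-luciferase reporter signal, measured by ONE-Glo luminescence (30 min, room temperature). Compound or vehicle exposure of the HEK293T reporter cells lasted 16 hr at 37°C.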
SMN2 splice up = increases expression of the SMN2 splice variant; HEK293 SMN2-luciferase splicing reporter, luminescence, 30-36 h; Potency, µM (doses to about 46.1 µM), for inactives: top-dose activity change, positive = activation, hits mostly activators; hit rate 2.8% among 210,000; also: % of control where 0% means no effect; nearly all actives have a fitted effect of over 55% in size
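HEK293 cells carry an SMN2 […]–luciferase reporter in which exon 7 inclusion puts luciferase in frame. Cells were plated 10-12 h before compound addition, then incubated 30-36 h at 37C. ONE-Glo luminescence was read; sodium butyrate at 4.5 mM final served as control.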
Luc counter = blocks Kinase-Glo luciferase, a counter-screen artifact; Kinase-Glo luciferase, ATP luminescence, 8 min; Potency, µM (highest dose often 38.3 µM), without a hit: top-dose activity change, negative = inhibition, most hits filed as inhibitors; hit rate 0.28% among 200,000; AID 1379; Q27757; also: % is scaled to controls: 0 for no effect and ±100 for the full control effect; nearly all actives have a fitted effect of over 60% in size
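Compounds were added to a substrate mix at pH 7.2 (50 mM imidazole, 10 uM ATP, within the enzyme's linear range), followed by Kinase-Glo detection reagent; luminescence was measured after 8 minutes at ambient temperature.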
NPC1 prom act = activates the NPC1 promoter; hit rate 2.4% among 320,000; Potency, µM (series often up to 9.22 µM), without a hit: at the highest dose activation, usual class: activators; Huh7 NPC1 promoter luciferase reporter, 24 h; also: % of control where 0% means no effect; nearly all actives have a fitted effect of over 60% in size
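Luminescence from an NPC1 promoter-driven luciferase reporter in stably transfected Huh7 cells was measured after 24 h compound treatment at 37 °C, followed by 10 min ambient incubation with luciferase detection reagent.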
Rab9 promoter act = Rab9 promoter activation. AID 485297. Potency, µM (doses to about 9.22 µM), without a hit: top-dose activation, negative = inhibition, most hits filed as activators. hit rate 2.8% among 320,000. Huh7 Rab9 promoter-luciferase reporter, luminescence, 24 h; also: % of control where 0% means no effect; nearly all actives have a fitted effect of over 60% in size
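Cells were plated at 1500 per well in reduced-serum medium with 10% FBS and left 2 h. Compound in DMSO was then added for 24 h at 37 °C. Reporter signal was read by luminescence after 10 min with luciferase detection reagent.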
FLuc counter = firefly luciferase modulation, counter-screen for miR-21 project | P08659 | purified FLuc, Km substrates, luminescence inhibition | Potency, µM (highest dose often 57.5 µM), for the others: at the highest dose activity change, negative = inhibition, actives largely listed as inhibitors | hit rate 6.9% among 360,000;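 also: plate controls were vehicle for no effect and reference inhibitor for full effect; nearly all actives have a fitted effect of over 55% in size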
Target sequence (P08659 whole entry, looked up): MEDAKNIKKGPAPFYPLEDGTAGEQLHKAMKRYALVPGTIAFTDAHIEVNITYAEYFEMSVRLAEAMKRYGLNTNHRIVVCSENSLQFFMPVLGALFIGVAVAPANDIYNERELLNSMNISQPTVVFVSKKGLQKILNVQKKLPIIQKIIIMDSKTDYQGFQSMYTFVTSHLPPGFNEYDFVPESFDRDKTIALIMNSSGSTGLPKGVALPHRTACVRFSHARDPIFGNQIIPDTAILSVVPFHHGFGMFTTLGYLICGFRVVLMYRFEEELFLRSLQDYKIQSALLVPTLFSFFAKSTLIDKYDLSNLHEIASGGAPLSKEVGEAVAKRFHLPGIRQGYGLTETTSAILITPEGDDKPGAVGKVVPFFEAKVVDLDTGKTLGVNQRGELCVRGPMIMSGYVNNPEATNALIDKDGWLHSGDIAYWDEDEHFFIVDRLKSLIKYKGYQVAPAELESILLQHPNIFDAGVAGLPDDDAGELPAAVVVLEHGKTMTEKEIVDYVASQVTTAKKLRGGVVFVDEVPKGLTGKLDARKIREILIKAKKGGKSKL
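Purified P. pyralis luciferase, 10 nM final, with Km-level 10 uM D-luciferin and 10 uM ATP in 50 mM Tris acetate pH 7.5, 10 mM Mg acetate, 0.01% Tween-20, 0.05% BSA; 6-point qHTS titration about 60 µM downward; luminescence read.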
Numbers without * were called inactive; ? = inconclusive; / = no result shown; [ ] = another dose, or the depositor's remark. This is a sample that favours compounds with a hit; in the whole collection about 7.3% have one here. Calls follow the shape of the dose curve; as a rule, active = well fitted curve in the direction sought with a large enough effect; inconclusive = small, poorly fitted or top-dose-only effect, or another doubt; inactive = no such curve, though single readings can be large; an effect the other way counts as inactive or inconclusive. Potency is read from the fitted curve at half-maximal effect.

SMILES	ELG1 genotoxic	SMN2 splice up	Luc counter	NPC1 prom act	Rab9 promoter act	FLuc counter
Cc1ccc(Sc2c(C)nn(C(C)(C)C)c2OC(=O)C(C)(C)C)cc1	/	-2%	/	/	/	6%
O=c1n(S(=O)(=O)c2cccc3cccnc23)c2ccccc2n1S(=O)(=O)c1cccc2cccnc12	-2%	11µM*	0%	-2%	-1%	-2%
CCCn1c(C)nc2c(N(CCOC)CCOC)nc(C)nc21	/	-7%	1%	/	/	/
COc1ccccc1N1CCN(C(=O)CSc2nc(-c3ccc(C(C)C)cc3)no2)CC1	/	/	/	/	/	2.1µM*
Cc1c(O)ccc(C(=O)COc2ccc(F)cc2)c1O	2%	/	/	?	5µM*	12µM*
Cn1c(N)c(C(=O)/C=C/c2ccccc2)c(=O)[nH]c1=O	?	/	/	?	?	17µM*
COc1cccc(C(=O)O/N=C(\N)c2ccncc2)c1	?	12%	-24%	?	-1%	1.3µM*
COc1cc(C=C(c2nc3ccccc3s2)c2nc3ccccc3s2)ccc1O	1%	-13%	0%	-1%	-5%	?
O=C(Nc1nccs1)c1cn2ccccc2n1	?	/	/	0.32µM*	0.11µM*	1.3µM*
Cc1ccc(-c2csc3nc4c5ccccc5c(NCCCN5CCOCC5)nn4c(=O)c23)cc1	0%	-1%	2%	1%	-4%	-1%
CC(C)(C)OC(=O)N/N=C\c1ccc(OC(=O)c2ccco2)cc1	?	?	2%	?	4µM*	2%
Cn1cccc1C(=O)OCC(=O)Nc1ccc2c(c1)OCO2	?	?	-3%	3.5µM*	2.8µM*	17µM*
CC1CCCC(C)N1C(=O)CSCc1ccc(Cl)cc1 (stereo unspecified)	3%	-17%	-4%	9%	6%	-5%
c1ccc2c(c1)nnn1c3ccccc3nc21	1.6µM*	-49%	13µM*	1.1µM*	25%	4.8µM*
COc1ccccc1N1CCN(/N=C/c2ccccc2C(=O)O)CC1	-7%	/	/	-2%	2%	19µM*
CCc1nnc(NC(=O)CSc2ncc(-c3ccccc3)n2C)s1	18µM*	-19%	-1%	7%	29%	?
O=C(/C=C/c1cccc(Oc2ccccc2)c1)N1CCOCC1	?	/	-16%	?	1.6µM*	15µM*
O=C(Nc1ccc2nc(-c3ccc(Br)o3)[nH]c2c1)c1ccco1	-1%	-2%	-8%	?	?	5.4µM*
O=C(COC(=O)c1ccccn1)c1ccc(Br)cc1	0%	4%	-4%	1%	3%	2.4µM*
Cc1ccnc(SCC(=O)c2cccs2)n1	?	?	-18%	3.5µM*	3.2µM*	?
COc1cccc(-n2c(-c3ccc(C)cc3)cc3c2CC(C)(C)CC3=O)c1	/	1%	/	/	/	-11%
Cc1ccsc1/C=N/N=C/c1sccc1C	?	/	/	4µM*	1.6µM*	1.1µM*
O=[N+]([O-])c1ccc(-c2ccc(/C=N/O)o2)cc1	?	/	/	29%	23%	?
CCn1c(=O)n(CCc2ccccc2)c(=O)c2c3c(sc21)CCCC3	-9%	-9%	-3%	-3%	-3%	-1%
C=C(C)CNC(=O)CCc1nnc(Cc2cccc(C(F)(F)F)c2)o1	18µM*	11µM*	-2%	20%	?	21µM*
Cc1ccc(/C(N)=N/OC(=O)Cc2ccccc2)cc1	?	20%	-3%	18%	1%	19µM*
COc1cc(OC)c(C(=O)Nc2ccc3ccccc3c2)cc1OC	?	/	/	?	2.5µM*	4.8µM*
COc1ccc(CNC(=O)CN(C(=O)c2csnn2)c2ccc(C(C)=O)cc2)cc1	12%	/	/	21%	27%	-19%
